Source: PubChem BioAssay (National Center for Advancing Translational Sciences (NCATS))
KB-3-1 cytotox – qHTS assay for MDR1-selective chemotherapeutics: Primary screen using the parental adenocarcinoma cell KB-3-1; hit rate 1.4% among 400,000; Potency, µM (series often up to 46.1 µM), most hits filed as cytotoxic; KB-3-1 viability, CellTiter-Glo ATP luminescence, 72 h; also: % is scaled to controls: 0 for no effect and ±100 for the full control effect; nearly all actives have a fitted effect of over 60% in size
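Here the drug-naive KB-3-1 line serves as comparator for MDR sub-line selectivity; cells received compound titrations, 72 h at 37 °C, then CellTiter-Glo readout.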
KB-V1 cytotox – qHTS assay for MDR1-selective chemotherapeutics: Primary screen using the drug-selected MDR subline cells KB-V1 | Potency, µM (doses to about 46.1 µM), actives largely listed as cytotoxic | KB-V1 MDR cells viability, CellTiter-Glo, 72 h | hit rate 3.4% among 400,000; also: % is scaled to controls: 0 for no effect and ±100 for the full control effect; nearly all actives have a fitted effect of over 60% in size
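qHTS viability screen in drug-selected KB-V1 MDR cells: 72 h compound treatment at 37 degrees C, ATP luminescence end point.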
MCF10A rereplic – A quantitative high throughput screen for small molecules that induce DNA re-replication in MCF 10a normal breast cells; MCF 10A DNA re-replication, Hoechst nuclear intensity, 48 h; Potency, µM (top dose mostly 46.1 µM), inactives show at the top dose activity, positive = re-replication, actives largely listed as activators; hit rate 2.9% among 350,000; also: % of control where 0% means no effect; nearly all actives have a fitted effect of over 50% in size
12-LOX inh – Primary qHTS assay for inhibitors of human arachidonate 12S-lipoxygenase (ALOX12): Round 2; Polyunsaturated fatty acid lipoxygenase ALOX12 (Homo sapiens), P18054; hit rate 1.1% among 580,000; Potency, µM (highest dose often 108 µM), inactives show at the top dose activity change, negative = inhibition, actives largely listed as inhibitors; AID 1671190, 2021; purified 12hLO, xylenol orange hydroperoxide absorbance; also: % is scaled to controls: 0 for no effect and ±100 for the full control effect
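Purified human 12hLO at 150 nM in 25 mM Hepes, 0.01% Triton X-100, pH 7.0, preincubated 15 min at room temperature with compound. Reaction started with 40 uM arachidonic acid, 30 min at room temperature. Hydroperoxide measured by Fe-xylenol orange, 573/405 nm absorbance ratio.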
PINK1 modulator – A Quantitative High throughput Screen to Identify Chemical Modulators of PINK1 Expression; hit rate 0.2% among 410,000; Potency, µM (titrated, usually from 76.6 µM), inactives show top-dose activation (PINK1 increase), usual class: activators; PINK1 immunofluorescence, high-content cytometry, 24 h; active = well fitted activation curve with a large enough effect; inconclusive = small, poorly fitted or top-dose-only effect; cell line not stated here; also: % of control where 0% means no effect; nearly all actives have a fitted effect of over 65% in size
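Cells are seeded, rested 12 hours, then given compound at five concentrations or DMSO for 24 hours. After fixation, blocking and antibody staining, PINK1 amount and mitochondrial localization are scored; CCCP serves as control.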
SW480 rereplic – A quantitative high throughput screen for small molecules that induce DNA re-replication in SW480 colon adenocarcinoma cells; hit rate 1.8% among 340,000; SW480 DNA re-replication, Hoechst DNA content imaging, 48 h; Potency, µM (series often up to 46.1 µM), without a hit: at the highest dose re-replication activation, hits mostly activators; also: % of control where 0% means no effect; nearly all actives have a fitted effect of over 55% in size
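Compounds, transferred as 23 nL by pin tool, were incubated with cells for 48 hr; DNA content per nucleus was then quantified by Hoechst staining and fluorescence plate imaging.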
Starred values were filed as active, the others as inactive; i = inactive; ? = inconclusive; nt = not tested or not shown; [ ] = another dose, or the depositor's remark. Compounds with a hit are over-represented: about 5.8% of the library has one in this group of screens. Unless noted, calls follow the shape of the dose curve; as a rule, active = well fitted curve in the direction sought with a large enough effect; inconclusive = small, poorly fitted or top-dose-only effect, or another doubt; inactive = no such curve, though single readings can be large; an effect the other way counts as inactive or inconclusive. Potency is read from the fitted curve at half-maximal effect.

SMILES | KB-3-1 cytotox | KB-V1 cytotox | MCF10A rereplic | 12-LOX inh | PINK1 modulator | SW480 rereplic
Cn1c(=O)[nH]c(=O)c2c1nc(NCCN1CCOCC1)n2Cc1ccc(F)cc1 | nt | nt | nt | 32% | nt | nt
COc1ccc(NC(=O)N2CCN(Cc3ccccc3C)CC2)cc1OC | nt | nt | nt | 13% | nt | nt
Cc1cccc(N2CCN(C(=O)C3CCCN(S(=O)(=O)c4ccc5c(c4)oc(=O)n5C)C3)CC2)c1C (centres undefined) | 7.3µM* | i | nt | -2% | 1% | nt
C=Cc1ccc(COc2ccc3c(=O)c(Oc4ccccc4OC)coc3c2)cc1 | nt | nt | nt | 17% | nt | nt
Cc1cccc(N2CCN(C(=O)c3csc4ccccc34)CC2C)c1 (centres undefined) | ? | 15µM* | ? | -24% | 0% | nt
CCOc1ccc(C=Nc2ccc(/C=C/c3ccnc4ccccc34)cc2)cc1OCC | i | i | nt | nt | -1% | nt
COc1ccc(C(=O)Nc2cnc(NC(=O)c3cccs3)cc2C)cc1 | i | i | 7.3µM* | -18% | -1% | ?
Cc1ccc(-c2noc(CCC(=O)NCCCN3CCN(c4cccc(Cl)c4)CC3)n2)cc1 | 18µM* | 16µM* | ? | ? | 3% | ?
Cn1cnnc1-c1ccc(NS(=O)(=O)c2ccc3c(c2)CCC3)cc1 | nt | nt | nt | 28µM* | nt | nt
COc1ccccc1CCNCc1ccc(OC)c(OCc2ccccc2)c1 | ? | 4.6µM* | 2% | ? | 9%[38.3 µM] | ?
COc1ccc(C2(C(=O)NC3CCCc4c3[nH]c3ccccc43)CCOCC2)cc1 (centres undefined) | nt | nt | nt | 35µM* | nt | nt
COc1ccc(NC(=O)C2CCCN(c3nc(C)cc(C)n3)C2)cc1 (centres undefined) | i | ? | 2.9µM* | -3% | 7% | -24%
CCc1nc2ccccc2c(=O)n1NC(=O)c1c(O)c2ccccc2[nH]c1=O | ? | 2.9µM* | ? | 0% | 5% | 16%
O=C(CCN1C(=O)c2ccccc2C1=O)N1CCN(Cc2ccc(Cl)cc2Cl)CC1 | i | 15µM* | 16% | -11% | ? | 5%
C(=C\c1ccccc1)/CN1CCN(C(c2nnnn2C2CCCCC2)C2CC2)CC1 (centres undefined) | i | 18µM* | nt | -17% | 0% | nt
CCc1ccc(S(=O)(=O)Nc2cc(SCC(=O)O)c(O)c3ccccc23)cc1 | ? | ? | ? | ? | 7% | ?
Cc1ccccc1COC(=O)CSc1cnc2ccccc2n1 | nt | nt | nt | 40% | nt | nt
O=C(NCC12CC3CC(CC(C3)C1)C2)C1CCCCC1 | nt | nt | nt | 16% | nt | nt
COc1ccc(S(=O)(=O)Cc2ccc(C(=O)N3CCN(c4cccc(C)c4C)CC3)o2)cc1 | ? | ? | ? | -8% | 1% | 21µM*
CN1CCN(c2nc3ccccc3nc2NS(=O)(=O)c2ccc(Cl)cc2)CC1 | nt | nt | nt | -2% | nt | nt
CCN1C(=O)[C@@H]2[C@@H](c3ccc(-c4ccc5c(c4)OCO5)c(OC)c3)N3CCC[C@@]3(C(=O)OC)[C@@H]2C1=O | i | i | 4% | 11µM* | 1% | 1%
O=C(NCCC1=CCCCC1)C(=O)NCC(c1ccco1)N1CCN(c2ccc(F)cc2)CC1 (centres undefined) | i | 2.6µM* | 9% | -19% | ? | -100%
O=C(NCc1ccc2c(c1)OCO2)c1nc(S(=O)(=O)Cc2ccccc2F)ncc1Cl | i | i | -9% | -14% | -1% | 11%
COc1ccc(/C=N/NC(=O)c2cc(-c3ccc4c(c3)OCO4)n[nH]2)cc1OC | i | i | -4% | -21% | 12% | 12%
